Measured values taken from PubChem BioAssay (NCATS).
Records with an inconclusive call do not appear. Unmarked numbers belong to inactive results. The source made the active and inactive calls. The call rests on the fitted dose curve; in most records, active means well fitted inhibition curve with a large enough effect; inconclusive means small, poorly fitted or top-dose-only effect; inactive means no such curve, though single readings can be large or run the other way.

The compounds below were run on Zika virus NS2B-NS3 protease (unlinked complex) (assay: Primary screen GU Rhodamine qHTS for Zika virus inhibitors: Unlinked NS2B-NS3 protease assay (AID 1347159; further: nearly all actives have a fitted effect of over 60% in size)). Conditions: Recombinant ZIKV NS2B-NS3 protease, Rhodamine110 substrate fluorescence; series mostly up to 107 µM; activity change, negative = inhibition: at the top concentration.
Procedure, shortened: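 Noncovalent NS2B hydrophilic domain/NS3 protease complex (25 nM final) in 10 mM Tris-HCl pH 8.0, 0.01% Tween 20, preincubated 15 min with compounds (up to 114 microM), then 1.5 microM Rhodamine110 substrate. Fluorescence change over 15 min fitted to 4-parameter Hill.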
On the % scale 0 is the no-effect control and ±100 the full control effect; potency means the concentration at half of the fitted maximal effect.

With `O=S(=O)(NCC1CC1)c1ccc(Nc2nccc(N3CCCc4cc(O)ccc43)n2)cc1` the Potency was 39.8 µM (active).
`C/C(=C\CCC(C)CCO)C(=O)O[C@@H]1[C@@H](O)[C@H](OC2OC=C(C(=O)O)C3CCC(C)(O)C23)O[C@H](CO)[C@H]1O` (stereo not given in full) was tested, and the Potency was 35.5 µM (active).
In the case of `C=C1CCC2C(C)(C)C(O)CCC2(C)C1CCC(C)CCOC(C)=O` (stereo not given), the Potency is reported as 22.4 µM (active).
In the case of `Cc1cc(OCc2nc(-c3ccccc3Cl)cs2)ccc1OCC(=O)O`, the Potency is reported as 12.6 µM (active).
`COc1ncc(Nc2ncc([C@@H](C)N3CCN(S(C)(=O)=O)CC3)cc2-c2nc(C)nc(N)n2)cc1F` was tested, and the Potency was 44.7 µM (active).

Compound `C[C@@H]1O[C@@H](O[C@H]2[C@H](O)[C@@H](O[C@@H]3O[C@H](CO)[C@@H](O)[C@H](O[C@@H]4O[C@H](CO)[C@@H](O)[C@H](O)[C@H]4O)[C@H]3O)[C@H](O[C@H]3CC[C@@]4(C)C(=CC[C@@H]5C4CC[C@@]4(C)C5C[C@@H]5OC6(CC[C@@](C)(CO[C@@H]7O[C@H](CO)[C@@H](O)[C@H](O)[C@H]7O)O6)[C@@H](C)[C@@H]54)C3)O[C@@H]2CO)[C@H](O)[C@H](O)[C@H]1OC1OC(CO)C(O)C(O)C1O` (stereo not given in full) has an activity change, negative = inhibition of -17.5% [at 19.1 µM].

Compared with `COc1cccc(-c2cc(NCc3ccc4c(c3)OCO4)nc(N)n2)c1`, `COc1ccc(C2COc3cc(O)ccc3C2)c(O)c1` (stereo not given) is lower in “activity change, negative = inhibition” value: 64.8% for the first, -2.44% for the second.

Compared with `O=C(c1cc2c(cc1F)OC(c1ccc(F)cc1)(c1ccc(Cl)cc1Cl)O2)N1CCOCC1` (stereo not given), `COc1ccc(F)cc1-c1cc(NC(=O)[C@@H]2CCCNC2)ncc1Cl` is higher in “activity change, negative = inhibition” value: -7.77% for the first, 126% for the second.

Going from `CCN1CCN(Cc2ccc(NC(=O)c3ccc(C)c(NC(=O)c4cncc(-c5cccs5)c4)c3)cc2C(F)(F)F)CC1` to `CC(C)c1nc(-c2ccc(NC(=O)Nc3cccc(C(F)(F)F)c3)c3ccccc23)c2c(N)nccn12`, the “activity change, negative = inhibition” value falls from 206% to -9.75%.

Going from `CN1CCC(Nc2nc(Nc3ccc(Oc4ccccc4)cc3)c3c(=O)[nH]cc(Br)c3n2)CC1` to `COC(=O)c1ccnc(-c2cc(C(=O)NCCc3ccccc3)ccn2)c1`, the “activity change, negative = inhibition” value falls from 133% to 27.7%.

Compared with `CC1(C)CCC[C@]2(C)[C@H]3CC(=O)O[C@]3(C)CC[C@@H]12`, `C=CC(C)(O)C(O)CC1C(C)(O)C(O)C(O)C2C(C)(C)CCCC21C` (stereo not given) is higher in “activity change, negative = inhibition” value: 0% for the first, 14.6% for the second.

First: Cn1cc(-c2ccc3nnc(Sc4ccc5nn(C)cc5c4)n3n2)cn1
Second: COC(=O)CCSCc1ccc(-c2onc(C)c2NC(=O)OC(C)c2ccccc2Cl)cc1 (stereo not given)
The “activity change, negative = inhibition” value of the first is lower: 1.46% for the first, 2.59% for the second.

Going from `CC(C)(C(=O)NCC(F)(F)C(F)(F)F)C(=O)NC1C(=O)Nc2ccccc2-c2ccccc21` (stereo not given) to `CCNCc1nc2c(N)nc3ccccc3c2n1CC(C)(C)O`, the “activity change, negative = inhibition” value falls from 23.2% to -1.6%.

Compared with `CNS(=O)(=O)CC1CCC(N(C)c2ncnc3[nH]ccc23)CC1` (stereo not given), `Nc1nc(-n2cc(C(=O)O)c(=O)c3cc(F)c(N4CC(O)C4)c(Cl)c32)c(F)cc1F` is higher in “activity change, negative = inhibition” value: -0.423% for the first, 19.2% for the second.

Going from `C=C1C(OC2OCC(O)C(O)C2O)CC2C(C)(C)C(O)CCC2(C)C1CC/C(C)=C\CO` (stereo not given) to `C=C[C@H]1C(O[C@@H]2O[C@H](CO)[C@@H](O)[C@H](O)[C@H]2O)OC=C2C(=O)N3CCc4c([nH]c5ccccc45)C3CC21` (stereo not given in full), the “activity change, negative = inhibition” value falls from -17.8% [at 57.1 µM] to -19.6% [at 57.1 µM].

Going from `CC1=CC2/C=C(\C)CC[C@@H](O)[C@@H](O)[C@@H]3O[C@@H]3C(=O)[C@]23C(=O)N[C@@H](CC(C)C)[C@@H]3[C@@H]1C` (stereo not given in full) to `COC(=O)c1c(C)cc(OC(=O)c2c(C)cc(OC)cc2OC)cc1O[C@@H]1O[C@H](CO)[C@@H](O)[C@H](O)[C@H]1O`, the “activity change, negative = inhibition” value rises from 9.87% [at 57.1 µM] to 21.2% [at 57.1 µM].

In the case of `C[C@@H]1C(=O)O[C@H]2C[C@]34[C@H]5C[C@@H](C(C)(C)C)[C@]36[C@@H](OC(=O)[C@H]6O)O[C@]4(C(=O)O5)[C@]21O`, the “activity change, negative = inhibition” value is reported as 9.22% [at 57.1 µM].

Compared with `CC1OC(OCC2OC(OC3CCC4(C)C(CCC5(C)C4CC=C4C6CC(C)(C)CCC6(C(=O)OC6OC(CO)C(O)C(O)C6O)CCC45C)C3(C)CO)C(O)C(O)C2O)C(O)C(O)C1O` (stereo not given), `CC1(C=O)CC[C@]2(C(=O)O[C@@H]3O[C@H](CO)[C@@H](O)[C@H](O)[C@H]3O)CC[C@]3(C)C(=CCC4[C@@]5(C)C[C@H](O)[C@H](O[C@@H]6OC[C@@H](O)[C@H](O)[C@H]6O)[C@@](C)(CO)C5CC[C@]43C)C2C1` (stereo not given in full) is higher in “activity change, negative = inhibition” value: 6.58% [at 32.5 µM] for the first, 11.8% [at 32.5 µM] for the second.

For `CC(C)=CCC[C@](C)(O)[C@H]1CC[C@]2(C)[C@@H]1[C@H](O)CC1[C@@]3(C)CC[C@H](O)C(C)(C)[C@@H]3[C@@H](O[C@@H]3O[C@H](CO)[C@@H](O)[C@H](O)[C@H]3O[C@@H]3O[C@H](CO)[C@@H](O)[C@H](O)[C@H]3O)C[C@]12C` (stereo not given in full), the “activity change, negative = inhibition” value was 18.9% [at 32.5 µM].
